Compound activity (PubChem)
Only a selection was taken, and hits are over-represented in it overall.
Dicer processing: inhibitors of Dicer pre-microRNA processing, primary screen, biochemical, cat-ELCCA, chemiluminescence. Endoribonuclease Dicer (Homo sapiens), Q9UPY3. cat-ELCCA pre-miR-21 Dicer processing; stronger effect = higher value. z-score at 25 µM. 47,000 tested, 6% active. AID 1347074, 2019; in the data active = z-score above about 3, passing the limit was not always enough;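 also: plate controls were vehicle for no effect and no enzyme for full effect; higher signal means more uncleaved substrate so more Dicer inhibition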
Target sequence (Q9UPY3 whole entry, looked up): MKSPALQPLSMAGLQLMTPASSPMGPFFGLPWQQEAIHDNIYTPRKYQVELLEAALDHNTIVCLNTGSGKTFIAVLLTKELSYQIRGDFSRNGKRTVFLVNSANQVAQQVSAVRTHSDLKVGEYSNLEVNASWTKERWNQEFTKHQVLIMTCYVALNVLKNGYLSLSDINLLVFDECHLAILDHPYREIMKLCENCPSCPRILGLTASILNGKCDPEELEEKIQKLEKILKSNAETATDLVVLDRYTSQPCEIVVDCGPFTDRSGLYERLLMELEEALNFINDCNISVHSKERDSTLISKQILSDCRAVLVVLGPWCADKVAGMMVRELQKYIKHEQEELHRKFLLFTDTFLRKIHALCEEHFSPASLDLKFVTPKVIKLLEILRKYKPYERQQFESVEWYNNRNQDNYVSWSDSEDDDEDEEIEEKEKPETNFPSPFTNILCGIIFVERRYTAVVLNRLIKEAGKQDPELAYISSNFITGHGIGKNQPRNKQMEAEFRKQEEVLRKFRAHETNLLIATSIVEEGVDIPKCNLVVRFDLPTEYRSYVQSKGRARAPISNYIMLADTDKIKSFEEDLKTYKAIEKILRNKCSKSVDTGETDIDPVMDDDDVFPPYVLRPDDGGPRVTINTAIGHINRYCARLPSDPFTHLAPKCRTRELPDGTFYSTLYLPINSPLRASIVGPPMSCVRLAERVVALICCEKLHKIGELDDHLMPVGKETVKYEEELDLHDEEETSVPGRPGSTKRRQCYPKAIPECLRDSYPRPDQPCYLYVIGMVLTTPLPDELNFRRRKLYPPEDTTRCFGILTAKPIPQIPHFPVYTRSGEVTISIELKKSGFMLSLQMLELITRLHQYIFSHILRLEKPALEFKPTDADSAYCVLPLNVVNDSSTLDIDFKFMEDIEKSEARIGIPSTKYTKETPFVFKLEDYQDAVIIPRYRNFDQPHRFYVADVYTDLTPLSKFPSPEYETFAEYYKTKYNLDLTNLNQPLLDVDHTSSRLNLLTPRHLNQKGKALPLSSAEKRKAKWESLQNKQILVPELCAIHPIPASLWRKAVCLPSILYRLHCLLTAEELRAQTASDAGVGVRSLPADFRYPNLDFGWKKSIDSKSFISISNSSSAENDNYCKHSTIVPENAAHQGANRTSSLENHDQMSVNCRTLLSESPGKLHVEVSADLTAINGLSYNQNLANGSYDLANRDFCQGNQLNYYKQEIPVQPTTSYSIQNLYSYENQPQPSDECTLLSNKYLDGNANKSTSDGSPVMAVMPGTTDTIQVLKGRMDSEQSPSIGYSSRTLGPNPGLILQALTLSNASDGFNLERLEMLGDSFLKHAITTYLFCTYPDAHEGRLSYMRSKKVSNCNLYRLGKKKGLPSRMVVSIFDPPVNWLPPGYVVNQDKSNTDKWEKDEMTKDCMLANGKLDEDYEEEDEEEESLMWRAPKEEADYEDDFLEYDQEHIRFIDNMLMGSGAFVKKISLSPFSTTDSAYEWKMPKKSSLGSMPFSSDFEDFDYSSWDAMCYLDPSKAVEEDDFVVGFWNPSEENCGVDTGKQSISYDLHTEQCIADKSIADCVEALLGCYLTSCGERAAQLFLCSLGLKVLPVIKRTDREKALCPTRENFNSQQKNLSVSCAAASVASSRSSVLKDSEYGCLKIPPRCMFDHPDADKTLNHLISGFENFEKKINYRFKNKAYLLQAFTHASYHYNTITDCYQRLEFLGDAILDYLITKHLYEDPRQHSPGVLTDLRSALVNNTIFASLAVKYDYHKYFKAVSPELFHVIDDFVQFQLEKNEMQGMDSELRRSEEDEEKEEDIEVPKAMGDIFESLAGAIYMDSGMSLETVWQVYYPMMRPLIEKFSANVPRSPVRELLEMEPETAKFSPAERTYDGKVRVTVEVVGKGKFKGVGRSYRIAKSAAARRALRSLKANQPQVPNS
Active calls of the source: *.

COc1ccc(C2Nc3ccccc3-c3cc(C)nn32)cc1OC (configuration not stated) was read as Dicer processing 3.
Screening Cc1sc(NC2=NS(=O)(=O)c3ccccc32)nc1-c1ccc(Cl)cc1 returned Dicer processing 3.6*.
For Cc1ccc(N2CCn3c2nc2c3c(=O)n(CC(=O)O)c(=O)n2C)cc1 the results were Dicer processing 0.75.
For Cc1ccc(C2Nc3c(C)ccc(C(=O)O)c3C3C=CCC32)cc1 (configuration not stated) the results were Dicer processing 3.3*.
O=[N+]([O-])c1ccc(S(=O)(=O)c2ccc(Cl)cc2)c(Cl)c1 was read as Dicer processing -1.3.
For CN(C(=O)c1ccc2c(c1)CCO2)C(C)(C)C the results were Dicer processing -0.86.
Screening O=C(NCCc1ccccn1)c1cn(S(=O)(=O)c2ccccc2)c2ccccc12 returned Dicer processing -0.23.
`CCc1c(C)nc2ccc(Br)cc2c1SCCC(=O)O` gave Dicer processing 3.2*.
COc1ccc2nc(C3C(=O)c4ccccc4C3=O)ccc2c1 was read as Dicer processing 0.25.
Screening COc1ccc(-c2ncnn2-c2ccc(Cl)cc2)cc1 returned Dicer processing 2.2.
Screening COc1ccccc1-c1nc2ccc(Cl)cc2c(=O)o1 returned Dicer processing -1.8.
For CN1CCN(C(c2cccs2)c2ccc3cccnc3c2O)CC1 (configuration not stated) the results were Dicer processing 0.94.
Screening CC(C)(C)Nc1nc(Oc2ccc(=O)n(-c3ccccc3)n2)nc(N2CCOCC2)n1 returned Dicer processing -0.55.
O=C(O)c1cc(Br)cc(Br)c1 was read as Dicer processing 0.66.
`N#CC1=C(SCc2ccccc2)NC(=O)CC1c1ccc(Cl)cc1` (configuration not stated) gave Dicer processing 0.4.
For O=C(Nc1ccc2n[nH]nc2c1)c1sc2ccccc2c1Cl the results were Dicer processing -0.23.
Cc1c(Cl)cccc1SCC(=O)O was read as Dicer processing -1.5.
`O=C1CCCC2=C1C(c1ccc(Cl)cc1)c1c([nH]n(-c3ccccc3)c1=O)N2` (configuration not stated) gave Dicer processing -1.6.
Cc1ccc(-c2cn3cc(-c4ccc(Br)cc4)nc3n2C)cc1 was read as Dicer processing -0.28.
O=C(NCc1cccs1)c1cc2n(n1)C(C(F)(F)F)CC(c1ccc(F)cc1)N2 (configuration not stated) was read as Dicer processing 1.2.
`CCN1C(=O)c2cccc3c(NC(=O)c4ccccc4C)ccc1c23` gave Dicer processing -1.5.
`CCOc1nc2c(c(-c3ccc(OC)cc3)c1C#N)Cc1ccccc1-2` gave Dicer processing -1.6.
Screening O=C1CC2(CCCc3ccccc32)C(=O)N1CN1CCOCC1 (configuration not stated) returned Dicer processing 1.8.
`COc1ccc(OCC(O)CNC(=O)Nc2ccc(OCc3ccccc3)cc2)cc1` (configuration not stated) gave Dicer processing -0.86.
Screening C#CCSc1nc(C)c2cc(OC)ccc2n1 returned Dicer processing 1.6.
For CC1(C)CC(=O)C2=C(C1)c1c(ccc3ccccc13)NC2c1cccc(O)c1 (configuration not stated) the results were Dicer processing -0.24.
CCOc1ccc(/C(O)=C2/C(=O)C(=O)N(CCCOC)C23C(=O)N(C)c2ccccc23)cc1 (configuration not stated) was read as Dicer processing 2.5.
`CN1CCN(C(=O)N2c3ccccc3Sc3ccccc32)CC1` gave Dicer processing 3.4*.
Screening O=C1CSC(c2ccc(Cl)c(Cl)c2)N1c1ccc(F)cc1 (configuration not stated) returned Dicer processing -0.36.
Screening CCCCCCSc1nnc2c(n1)OC(C)N(C(C)=O)c1ccccc1-2 (configuration not stated) returned Dicer processing 0.75.
Screening CCc1ccc(O)c(C(=O)c2cnc3cc(-c4ccccc4)nn3c2)c1 returned Dicer processing -2.9.
CSc1nn(-c2ccccc2)cc1/C(N)=N/O was read as Dicer processing 6*.
COc1ccc(OCC(O)CNC(=S)Nc2ccccc2)cc1 (configuration not stated) was read as Dicer processing 1.5.
COc1c(NC(=O)N2CCCCC2)csc1Cl was read as Dicer processing -1.4.
For O=C(Nc1cc(F)ccc1F)Nc1cc(C(F)(F)F)ccc1N1CCOCC1 the results were Dicer processing 1.2.
`Cc1ccc(C(=O)CSc2nnc(-c3ccccc3Br)n2C)cc1` gave Dicer processing 1.6.
Screening Cc1cc(C)c(NC(=O)CC#N)c(C)c1 returned Dicer processing 1.5.
CN(C)NC(=O)Cn1nnc(-c2cc(Cl)cc(Cl)c2)n1 was read as Dicer processing 1.
`O=C1CSCC(=O)N1c1ccccn1` gave Dicer processing 7.8*.
Cn1c(SCC(=O)c2c[nH]c3ccccc23)nnc1-c1cccs1 was read as Dicer processing 2.6.
Screening O=C(Nc1ncn[nH]1)c1cc2ccccc2o1 returned Dicer processing 4.9*.
`O=C(CCSc1nnc(NC(=O)Cn2c(=O)sc3ccccc32)s1)Nc1ccccc1` gave Dicer processing 2.3.
`CCOC(=O)CCc1c(CC(=O)OCC)c[nH]c1/C=N/O` gave Dicer processing 16*.
COc1ccc(C(=O)/C=C/Oc2ccc(Cl)cc2)cc1 was read as Dicer processing 4.4*.
Screening Cc1ccc(N2C(=O)C3C4C=CC(CC4)C3C2=O)c(Br)c1 (configuration not stated) returned Dicer processing 1.3.
`CC12CN3CC(C)(CN(C1)C3c1ccc(F)cc1)C2` (configuration not stated) gave Dicer processing 0.93.
CC1=C(C(=O)Nc2ccc(Br)cn2)C(c2ccc(C)cc2)C2=C(CC(C)(C)CC2=O)N1 (configuration not stated) was read as Dicer processing -0.43.
`COC(=O)c1ccc(C(=O)OC)nc1` gave Dicer processing 3.9*.
O=S(=O)(c1ccccc1)c1ccc(S(=O)(=O)N2CCOCC2)s1 was read as Dicer processing -0.55.
`O=C1NC(=S)S/C1=C/c1ccc(Sc2ccc(Cl)cc2)c([N+](=O)[O-])c1` gave Dicer processing 5.2*.
`COC(=O)c1ccsc1-n1c(C)ccc1C` gave Dicer processing 0.82.
For CN1CN=C(SCc2ccc(Cl)cc2)NC1 the results were Dicer processing 0.6.
COc1cc(OC)c2nc(C)c3c(c2c1)N(c1cccc(C(F)(F)F)c1)CC3 was read as Dicer processing -1.
Screening Cc1cc2nc3[nH]c4ccc(F)cc4c3nc2cc1C returned Dicer processing 1.1.
`Cc1cc(=O)oc2cc(OS(=O)(=O)c3cc(C(F)(F)F)cc(C(F)(F)F)c3)c(Cl)cc12` gave Dicer processing 4.2*.
For O=C(Nc1cc(-c2nc3cc(Cl)ccc3o2)ccc1Cl)c1ccco1 the results were Dicer processing 1.2.
Screening COC(=O)/C(C#N)=C/c1ccc(Cl)c(Cl)c1 returned Dicer processing 2.
